# Data taken from the supplement of paper PMC6555819.
# System: VDR:RXRa (NR concentration 270 nM, RXRa partner concentration 90 nM)
# Assay: PBM binding z-score (relative to random genomic background probes); higher = stronger binding; sequences stand for … in GC…GCGATTGACAGCGTAGAATGAAGG
# Description: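 Protein-binding microarray (Agilent 4x180K custom design, double-stranded 60-nt probes: 5' GC cap, 34-nt variable region, 24-nt constant primer region; full probe sequence given). Purified or IVT nuclear receptor:RXRα heterodimers (3:1 NR:RXRα, mostly 270:90 nM) or homodimers were incubated for 1 h in PBS with 2% milk and no ligand, then detected with Alexa488 antibodies. Fluorescence from o1-orientation probes (~5 replicates averaged) was converted to z-scores against 500 random hg19 background probes. Variable regions are seed direct-repeat (DR0–DR5) sites, all their single-nucleotide variants and half-site ablations.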
row,Sequence,PBM binding z-score
1,ACTTACGGGTCAACGAGGTTATAGCTCGCGTATA,7.8
2,GGAACGAGGGCAAGTTGATATCAGAGTTTGATGG,1.42
3,CTTCCAAGGTCAAAGGTCAGTGAAGAGATGACGG,6.57
4,TCTTGTAGATCAGCAGGTGAAGAAAGCTGGCCAA,0.208
5,ATCTCTAGCTAAGACTCAGTTCAGTGAAGAACGC,0.552
6,CGAACTAGGTCATTGACAGGACCGTGAATAGTAA,1.51
7,CCGACTGGGGCAGAAAGGTGACCATACCATCCGG,-0.31
8,TCGAGTAAGTTAGGGGCATTCAGAATGGCGTCGA,0.425
9,ACAATTAGTTGACTTAGGGCAACCGATACGACGC,0.376
10,ATCGAAAGGTCGAAGGTGATTATACCCACCCGAA,2.61
11,TCAGACAGGTCAAGGTAACTCAGGTACGCAGTCG,3.09
12,TAGCCTAGGTCATGCGGGCCAGTATTGTGTCGGC,2.92
13,GGAACAAGGGCAAAGTTGATAGCATCTGTCGACG,0.828
14,TCTTGTAGATAAAAGGTTAAGAAAGCCGAAGCCT,1.2
15,CCTACTGGGCCAAGATCATTGATCAGTCAAAGCA,-0.601
16,AGAACGCGGGCACGCTGAGTTGATAGCAGAGTAG,-0.403
17,CCTTCCGGGTCAAGGTTATAGCACGGGTGGTACG,3.38
18,CCAGACAGGTGAGAAGGTAACTCTGCCTCGATTA,-0.12
19,CCGACTGGGGCAAGGTTTCCATAACGCACAGCCA,-0.502
20,GCGACTGGGGCAAAGCAGGTTACCATTAGGTTGG,-0.0809

row,Sequence,PBM binding z-score
1,GCTAGTTGGTCAGTAAAAGGTCACACTCCGGTCG,3.76
2,CCTTACGGGTCACTGACAGGTTTTAGCATTTGGA,3.31
3,GCGACTGGGGCATCAGCTGGTTACCATAACTTAA,-0.49
4,GAGACAGGGTCAGCTAGAGGCCAGAGTATGGAAA,3.22
5,TCTACCAGGCCAGAGGGTCACTCAAGAGGTACGG,2.1
6,GATACAGGGTCAAGGCCTGAGTACGCGTATTGAT,4.48
7,ATCTCTAGGTAAAAGGTCAGTGAATCCCGAGGAT,2.51
8,ATCGAAAGGTCGAGGTGAGTATAGAGAAAGGGAA,2.69
9,AATATAGGGTCACTAGGCCAGAGTAGGTACGAAT,4.06
10,CAAACTAGGTTAAGAGGTCAAAGTCCGCTTCCCG,5.21
11,TCGAGTAGGTTAGGGGCACTCAGAATGGCGTCGA,-0.143
12,CCTACTGGTCCATTCAGAGGTCATTGATCATATG,4.24
13,GCTAGCTGGTCAGTAAAAGGTCACACACCGGTCG,3.52
14,ATCTCAAGGTAAAGATAGTTCAGTGAATGCAAAT,1.37
15,TTACCAAGGTGAAGGTCGTTCATCCCTCTGTAGA,1.74
16,GGAACGAGGGCATTCGAGTTGATAGCTTGGCGAT,3.55
17,GCTAGCAGGCCATTTGTGTCACTCAATGACGGGC,-0.481
18,TCGAGTAGGTTACTAATGGGGCATTCAGCTTTCT,0.0839
19,CCTCGCAGGCCAGGGTCACTCAAGCATTTCGCTT,2.41
20,CGTAAAAGTTCAAGGTAACGTAACAGAAAGCAGC,3.38
